Values joined by “and” are separate entries in the source; they are usually repeats but may differ in a detail not shown here. Equal values may be shown once. Results filed as inconclusive are left out. More than one record can exist for a structure, and the calls need not agree. Active and inactive are the calls of the source. Rule for the calls, unless noted: active = hit-call score of the fitted dose curve at least 0.9, where 1 is the maximum; inactive = score below 0.9.
Columns and labels:
[1] = read-out: Human Leukocyte Antigen - DR isotype (HLADR), HLA-DRA (gene 3122); assay: BSK_3C_HLADR: BioMAP Diversity Plus: 3C Assay for Human Leukocyte Antigen - DR isotype (HLADR) Biomarker Activity (AID 2283019); settings: primary human endothelial cells (HUVEC); actives raise or lower the signal
Outline: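 ELISA readout of surface HLA-DR on human umbilical vein endothelium, taken 24 h after chemical treatment. Gain- and loss-of-signal were both fitted relative to DMSO.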

[2] = read-out: Interleukin-8 (IL8), CXCL8 (gene 3576); assay: BSK_3C_IL8: BioMAP Diversity Plus: 3C Assay for Interleukin-8 (IL8) Biomarker Activity (AID 2283020); settings: primary human endothelial cells (HUVEC); actives raise or lower the signal
Outline: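 Human vascular endothelial cells (umbilical vein) in the 3C system; IL-8 level detected by ELISA at 24 h post-dose, with DMSO as baseline.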

[3] = read-out: Monokine induced gamma interferon (MIG), CXCL9 (gene 4283); assay: BSK_3C_MIG: BioMAP Diversity Plus: 3C Assay for Monokine induced gamma interferon (MIG) Biomarker Activity (AID 2283021); settings: primary human endothelial cells (HUVEC); actives raise or lower the signal;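 for AC50: MIG protein level measured by immunoassay in the treated endothelial cultures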
Outline: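 After 24 h of treatment, human umbilical vein endothelial cultures (3C system) had their MIG biomarker level determined by ELISA, with DMSO serving as negative control.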

[4] = molecular target: human Vitamin D Receptor (VDR), VDR (gene 7421) (UniProt P11473); assay: ATG_VDR_TRANS: Attagene TRANS-FACTORIAL HepG2 Assay for human Vitamin D Receptor (VDR) (AID 2283022; active = hit-call score of the fitted dose curve at least 0.9, where 1 is the maximum)
Chain of human Vitamin D Receptor (VDR), VDR (gene 7421) (P11473 whole entry, looked up, the tested form may be a part): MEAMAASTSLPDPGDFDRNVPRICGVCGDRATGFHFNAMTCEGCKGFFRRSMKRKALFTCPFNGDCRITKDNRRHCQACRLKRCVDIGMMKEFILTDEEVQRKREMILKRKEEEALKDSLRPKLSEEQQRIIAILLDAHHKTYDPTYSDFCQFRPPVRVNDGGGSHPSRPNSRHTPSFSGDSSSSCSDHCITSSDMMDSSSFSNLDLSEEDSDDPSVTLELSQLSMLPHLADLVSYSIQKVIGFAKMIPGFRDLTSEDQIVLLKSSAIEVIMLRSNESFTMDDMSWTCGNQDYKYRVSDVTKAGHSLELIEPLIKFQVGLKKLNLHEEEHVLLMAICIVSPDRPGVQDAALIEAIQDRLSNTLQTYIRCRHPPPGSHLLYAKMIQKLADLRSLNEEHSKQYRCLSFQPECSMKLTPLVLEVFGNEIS
Outline: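 Steps: transfect HepG2 with GAL4-UAS-driven reporter constructs; dose compounds 24 h; isolate RNA, reverse-transcribe, PCR-amplify with 6-FAM-labelled primer extension and HpaI digestion; quantify fragments by capillary electrophoresis relative to DMSO.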

[5] = BSK_3C_SRB: Viability Assessment in the BioMAP Diversity Plus: 3C Assay (AID 2283023); settings: primary human endothelial cells (HUVEC);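 note: fitted both ways against DMSO so a hit may be signal rise or drop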
Outline: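 Absorbance at 560 nm of sulforhodamine B-stained (0.1%) total protein served as a cytotoxicity readout in human umbilical vein endothelial cells, 24 h after chemical treatment. Signal was fitted bidirectionally relative to DMSO.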

[6] = read-out: Matrix Metallopeptidase 1 (MMP1), MMP1 (gene 4312); assay: BSK_BE3C_MMP1: BioMAP Diversity Plus: BE3C Assay for Matrix Metallopeptidase 1 (MMP1) Biomarker Activity (AID 2283024); settings: primary human bronchial epithelial cells; actives raise or lower the signal
Outline: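 Dose cells, wait 24 h, run MMP1 ELISA; cells are human bronchial epithelial primaries. Both increases and decreases relative to DMSO counted.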

[7] = BSK_3C_Vis: BioMAP Diversity Plus: 3C Assay for Morphology Visualization (AID 2283025); settings: primary human endothelial cells (HUVEC);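 note: fitted both ways so gain or loss versus DMSO counts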;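 for AC50: light microscopy image of cell morphology used as background control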
Outline: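 Endothelial cells from human umbilical vein were treated with test chemicals for 24 h and inspected by light microscopy for changes in cell conformation.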

[8] = read-out: Pselectin, SELP (gene 6403); assay: BSK_4H_Pselectin: BioMAP Diversity Plus: 4H Assay for Pselectin Biomarker Activity (AID 2283026); settings: primary human endothelial cells (HUVEC); actives raise or lower the signal
Outline: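 Human vascular endothelium from umbilical vein; P-selectin measured by ELISA at 24 h post-dose, with cytotoxicity checked by sulforhodamine B total-protein staining in parallel cultures (0.1% SRB after 10% TCA fixation, read at 560 nm).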

[9] = BSK_4H_SRB: Viability Assessment in the BioMAP Diversity Plus: 4H Assay (AID 2283027); settings: primary human endothelial cells (HUVEC);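 note: cells exposed to compound for 24 h before staining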;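 for AC50: curves fitted both ways versus DMSO so AC50 may be loss or gain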
Outline: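 Human umbilical vein endothelial cells, 24 h after chemical dosing; total protein measured by 0.1% sulforhodamine B staining after 10% TCA fixation, read at 560 nm. Bidirectional fitting against DMSO.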

[10] = BSK_BE3C_SRB: Viability Assessment in the BioMAP Diversity Plus: BE3C Assay (AID 2283028); settings: primary human bronchial epithelial cells;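 for AC50: fitted both ways so AC50 may mark signal gain or loss versus DMSO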
Outline: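 Cells (human bronchial epithelial, primary) are treated with chemicals, and after 24 h the parallel cultures are fixed in 10% TCA. These are then stained with 0.1% SRB and read at 560 nm. Gain or loss of signal is fitted relative to DMSO.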

[11] = read-out: Thrombomodulin, THBD (gene 7056); assay: BSK_3C_Thrombomodulin: BioMAP Diversity Plus: 3C Assay for Thrombomodulin Biomarker Activity (AID 2283029); settings: primary human endothelial cells (HUVEC); actives raise or lower the signal
Outline: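 Thrombomodulin ELISA, human primary HUVEC, 24 h post-dose; data fitted in both directions relative to DMSO.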

[12] = read-out: Urokinase-type plasminogen activator receptor (uPAR), PLAUR (gene 5329); assay: BSK_4H_uPAR: BioMAP Diversity Plus: 4H Assay for Urokinase-type plasminogen activator receptor (uPAR) Biomarker Activity (AID 2283030); settings: primary human endothelial cells (HUVEC); actives raise or lower the signal
Outline: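 Cell-surface uPAR ELISA signal, measured 24 h after dosing human umbilical vein endothelial cells, was analyzed with bidirectional fitting relative to DMSO. Parallel SRB staining of total protein tracked overt cytotoxicity.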

[13] = read-out: Vascular endothelial growth factor receptor 2 (Homo sapiens) (UniProt P35968); assay: BSK_4H_VEGFRII: BioMAP Diversity Plus: 4H Assay for Vascular endothelial growth factor receptor 2 (VEGFR2) Biomarker Activity (AID 2283031); settings: primary human endothelial cells (HUVEC); actives raise or lower the signal;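 for AC50: cell-surface VEGFR2 protein level quantified by ELISA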
Outline: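 ELISA read-out of VEGFRII in primary human umbilical vein endothelium, taken 24 h after chemical treatment. Responses are expressed relative to DMSO, with bidirectional fitting.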

[14] = read-out: Human Leukocyte Antigen - DR isotype (HLADR), HLA-DRA (gene 3122); assay: BSK_BE3C_HLADR: BioMAP Diversity Plus: BE3C Assay for Human Leukocyte Antigen - DR isotype (HLADR) Biomarker Activity (AID 2283032); settings: primary human bronchial epithelial cells; actives raise or lower the signal
Outline: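 Signal came from an ELISA for HLA-DR in human bronchial epithelial primary cells harvested 24 h after treatment; gain- and loss-of-signal fitting used DMSO controls as reference.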

[15] = read-out: Vascular cell adhesion molecule 1 (VCAM1), VCAM1 (gene 7412); assay: BSK_4H_VCAM1: BioMAP Diversity Plus: 4H Assay for Vascular cell adhesion molecule 1 (VCAM1) Biomarker Activity (AID 2283033); settings: primary human endothelial cells (HUVEC); actives raise or lower the signal
Outline: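 Endpoint derived from bidirectional fitting against DMSO controls of VCAM-1 ELISA signal in umbilical vein endothelial cells sampled at 24 h following treatment.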

[16] = read-out: Interferon-gamma inducible Protein 10 (IP10), CXCL10 (gene 3627); assay: BSK_BE3C_IP10: BioMAP Diversity Plus: BE3C Assay for Interferon-gamma inducible Protein 10 (IP10) Biomarker Activity (AID 2283034); settings: primary human bronchial epithelial cells; actives raise or lower the signal
Outline: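 Using primary human bronchial epithelial cultures, the assay captures IP-10 by ELISA one day (24 h) after exposure. Parallel SRB staining of total protein flags overt cytotoxicity. Fits run bidirectionally relative to DMSO.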

[17] = read-out: Monokine induced gamma interferon (MIG), CXCL9 (gene 4283); assay: BSK_BE3C_MIG: BioMAP Diversity Plus: BE3C Assay for Monokine induced gamma interferon (MIG) Biomarker Activity (AID 2283035); settings: primary human bronchial epithelial cells; actives raise or lower the signal
Outline: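 Primary human bronchial epithelial cells treated for 24 h; MIG levels measured by ELISA, fitted bidirectionally versus DMSO. Parallel SRB total-protein staining assessed cytotoxicity.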

[18] = read-out: Transforming growth factor beta 1 (TGFb1), TGFB1 (gene 7040); assay: BSK_BE3C_TGFb1: BioMAP Diversity Plus: BE3C Assay for Transforming growth factor beta 1 (TGFb1) Biomarker Activity (AID 2283036); settings: primary human bronchial epithelial cells; actives raise or lower the signal
Outline: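 In this human primary bronchial epithelial system, an ELISA quantified TGF-b1 one day after dosing. Endpoint changes in either direction were fitted relative to DMSO.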

[19] = read-out: Plasminogen activator inhibitor-1 (PAI1), SERPINE1 (gene 5054); assay: BSK_BE3C_PAI1: BioMAP Diversity Plus: BE3C Assay for Plasminogen activator inhibitor-1 (PAI1) Biomarker Activity (AID 2283037); settings: primary human bronchial epithelial cells; actives raise or lower the signal
Outline: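 PAI-1 biomarker levels in treated human bronchial epithelial cells are determined by ELISA at 24 h. Both increases and decreases relative to DMSO are fitted.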

[20] = read-out: urokinase plasminogen activator (uPA), PLAU (gene 5328); assay: BSK_BE3C_uPA: BioMAP Diversity Plus: BE3C Assay for urokinase plasminogen activator (uPA) Biomarker Activity (AID 2283038); settings: primary human bronchial epithelial cells; actives raise or lower the signal
Outline: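 Bronchial epithelial cells (human, primary); chemical 24 h; uPA by ELISA; bidirectional fit vs DMSO. SRB (0.1%, after 10% TCA fixation, 560 nm) in parallel cultures for cytotoxicity.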

Measured: AC50

COP(=O)(OC)C(O)C(Cl)(Cl)Cl (stereo unspecified)
active: [7] 9.8 µM
inactive: all other assays above

Nc1c(Cl)cc([N+](=O)[O-])cc1Cl
active: [1] 28.8 µM | [14] 12.6 µM
not listed: [9] | [12]
inactive: all other assays above

CCc1cnc(C2=NC(C)(C(C)C)C(=O)N2)c(C(=O)O)c1 (stereo unspecified)
not listed: [12]
inactive: all other assays above

Cc1nn(-c2cc(NS(C)(=O)=O)c(Cl)cc2Cl)c(=O)n1C(F)F
not listed: [12]
inactive: all other assays above

CC(C)=CC1C(C(=O)OCN2C(=O)C3=C(CCCC3)C2=O)C1(C)C (stereo unspecified)
active: [1] 27.9 µM | [5] 27.2 µM | [6] 11.3 µM | [8] 20 µM | [12] 8.64 µM | [14] 20 µM
not listed: [9]
inactive: all other assays above

CN(C)NC(=O)CCC(=O)O
not listed: [9] | [12]
inactive: all other assays above

C#CCC1=C(C)C(OC(=O)C2C(C=C(C)C)C2(C)C)CC1=O (stereo unspecified)
active: [1] 20 µM | [2] 30.7 µM | [5] 28.5 µM | [8] 31.6 µM | [10] 18 µM | [16] 27.1 µM
not listed: [9]
inactive: all other assays above

CN1COCN(Cc2cnc(Cl)s2)C1=N[N+](=O)[O-]
not listed: [9] | [12]
inactive: all other assays above

CCC(CC)Nc1c([N+](=O)[O-])cc(C)c(C)c1[N+](=O)[O-]
active: [1] 36.2 µM | [2] 23.8 µM | [5] 16.7 µM | [6] 20 µM | [7] 13.7 µM | [8] 28.5 µM | [9] 35.6 µM | [10] 20 µM | [11] 15.5 µM | [15] 20 µM
inactive: [3] | [4] | [12] | [13] | [14] | [16] | [17] | [18] | [19] | [20]

CSC1=N[C@@](C)(c2ccccc2)C(=O)N1Nc1ccccc1
active: [1] 5.87 µM | [2] 8.64 µM | [5] 7.26 µM | [15] 9.4 µM
not listed: [9] | [12]
inactive: all other assays above

CC1(C(=O)Nc2ccc(O)c(Cl)c2Cl)CCCCC1
active: [10] 17.8 µM
not listed: [9]
inactive: all other assays above

O=[N+]([O-])c1cc(C(F)(F)F)c(Cl)c([N+](=O)[O-])c1Nc1ncc(C(F)(F)F)cc1Cl
inactive: [4] | [5] | [13]
active: [1] 919 nM and 1.74 µM | [2] 3.36 µM and 4.25 µM | [3] 3.73 µM and 5.09 µM | [5] 1.49 µM | [6] 3.93 µM | [7] 1.5 µM and 2.12 µM | [8] 1.18 µM and 2.13 µM | [10] 1.79 µM and 4.1 µM | [11] 774 nM and 2.49 µM | [12] 1.4 µM and 2.25 µM | [13] 1.2 µM | [14] 1.52 µM and 3.78 µM | [15] 1 µM and 2.33 µM | [16] 1.23 µM and 4.77 µM | [17] 4.03 µM and 7.17 µM | [18] 2.51 µM and 9.94 µM | [19] 7.78 µM and 8.98 µM | [20] 2.19 µM and 1.62 µM

COP(=O)(OC)SCn1c(=O)oc2cc(Cl)cnc21
active: [1] 25.1 µM | [2] 11.3 µM | [5] 20 µM | [7] 39 µM | [8] 17.5 µM | [14] 22 µM | [16] 31.2 µM
not listed: [9] | [12]
inactive: all other assays above

— PubChem BioAssay (EPA / NIEHS)
